Data taken from the supplement of paper PMC11006884.
Targets with a hit are over-represented here; the source holds about 6,500 in all. About 2% of all pairs of compound and target were hits. Unmarked numbers belong to inactive results.

compound: COC(=O)C#Cc1ccccc1 [methyl 3-phenylpropiolate]; assay: log2 ratio of iodoacetamide-alkyne labeling of the cysteine site, DMSO over compound (competition); higher = stronger covalent engagement of the cysteine by the compound, active = 1 or more; conditions: 500 µM; treatment time 1 h; system: HEK293T cell lysate
In short: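 HEK293T lysate (2 mg/mL) was treated with DMSO or electrophile (500 µM, 1 h, ambient temperature), then iodoacetamide alkyne (1 h), clicked to sCIP-TMT reagents, pooled, trypsin-digested overnight at 37 °C, streptavidin-enriched and acid-eluted. Peptides were run on Orbitrap Eclipse LC-MS/MS with FAIMS and quantified in FragPipe. The log2 competition ratio per cysteine is mean control-channel over mean compound-channel reporter intensity. Duplicate channels and three replicates were used, and cysteines quantified in only one replicate were excluded.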

Sequence of UniProt Q9H9A6 (Q9H9A6 whole entry, looked up): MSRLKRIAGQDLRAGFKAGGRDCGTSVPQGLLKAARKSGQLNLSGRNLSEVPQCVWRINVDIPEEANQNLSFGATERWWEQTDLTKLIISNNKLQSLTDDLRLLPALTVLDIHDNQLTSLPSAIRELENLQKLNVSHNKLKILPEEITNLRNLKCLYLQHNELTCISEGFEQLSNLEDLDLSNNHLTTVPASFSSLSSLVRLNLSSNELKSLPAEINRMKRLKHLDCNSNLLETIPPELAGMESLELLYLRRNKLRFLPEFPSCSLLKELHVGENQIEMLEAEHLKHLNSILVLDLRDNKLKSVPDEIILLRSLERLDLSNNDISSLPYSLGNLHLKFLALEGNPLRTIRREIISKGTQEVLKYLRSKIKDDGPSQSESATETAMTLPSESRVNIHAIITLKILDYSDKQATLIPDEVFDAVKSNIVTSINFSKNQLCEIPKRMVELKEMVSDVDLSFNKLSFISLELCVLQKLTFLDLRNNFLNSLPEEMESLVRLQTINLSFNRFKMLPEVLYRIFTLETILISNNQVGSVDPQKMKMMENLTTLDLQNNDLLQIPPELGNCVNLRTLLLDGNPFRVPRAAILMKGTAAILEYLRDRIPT
Sequence of UniProt Q9NVI1 (Q9NVI1 whole entry, looked up): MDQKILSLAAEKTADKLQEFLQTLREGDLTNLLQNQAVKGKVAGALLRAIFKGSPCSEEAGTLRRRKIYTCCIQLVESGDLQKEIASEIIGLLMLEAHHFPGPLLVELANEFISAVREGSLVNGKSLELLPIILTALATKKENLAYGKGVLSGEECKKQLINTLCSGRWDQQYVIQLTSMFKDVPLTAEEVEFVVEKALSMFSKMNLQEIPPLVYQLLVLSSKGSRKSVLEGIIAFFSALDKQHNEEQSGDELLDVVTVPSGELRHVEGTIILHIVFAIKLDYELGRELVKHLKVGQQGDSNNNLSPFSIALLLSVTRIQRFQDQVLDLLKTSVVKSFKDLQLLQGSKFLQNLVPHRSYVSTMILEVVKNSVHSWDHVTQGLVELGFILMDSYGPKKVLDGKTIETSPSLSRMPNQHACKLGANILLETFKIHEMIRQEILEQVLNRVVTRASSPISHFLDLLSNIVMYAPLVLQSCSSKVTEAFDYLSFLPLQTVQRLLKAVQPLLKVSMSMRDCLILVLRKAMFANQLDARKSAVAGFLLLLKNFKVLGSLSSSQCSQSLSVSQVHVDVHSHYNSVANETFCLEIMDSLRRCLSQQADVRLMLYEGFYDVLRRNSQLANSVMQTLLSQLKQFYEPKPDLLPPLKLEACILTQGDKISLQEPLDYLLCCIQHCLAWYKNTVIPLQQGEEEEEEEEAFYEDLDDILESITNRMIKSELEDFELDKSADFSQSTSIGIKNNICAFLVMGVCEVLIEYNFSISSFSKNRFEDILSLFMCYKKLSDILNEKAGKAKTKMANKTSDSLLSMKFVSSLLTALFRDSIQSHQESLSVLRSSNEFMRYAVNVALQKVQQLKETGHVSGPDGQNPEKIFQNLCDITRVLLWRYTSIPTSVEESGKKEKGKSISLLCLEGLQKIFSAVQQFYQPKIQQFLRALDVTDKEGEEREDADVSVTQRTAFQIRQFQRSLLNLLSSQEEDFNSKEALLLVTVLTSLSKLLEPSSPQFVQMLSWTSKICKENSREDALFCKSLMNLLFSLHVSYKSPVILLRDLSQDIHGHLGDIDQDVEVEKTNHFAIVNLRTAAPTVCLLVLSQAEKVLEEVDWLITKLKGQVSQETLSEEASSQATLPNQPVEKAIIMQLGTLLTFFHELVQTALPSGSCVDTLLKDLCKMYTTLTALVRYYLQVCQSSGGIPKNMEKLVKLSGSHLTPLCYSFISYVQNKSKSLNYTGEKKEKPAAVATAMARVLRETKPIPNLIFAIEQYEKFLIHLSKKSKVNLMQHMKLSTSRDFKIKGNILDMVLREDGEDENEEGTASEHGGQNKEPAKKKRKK
Sequence of UniProt Q9C0D3 (Q9C0D3 whole entry): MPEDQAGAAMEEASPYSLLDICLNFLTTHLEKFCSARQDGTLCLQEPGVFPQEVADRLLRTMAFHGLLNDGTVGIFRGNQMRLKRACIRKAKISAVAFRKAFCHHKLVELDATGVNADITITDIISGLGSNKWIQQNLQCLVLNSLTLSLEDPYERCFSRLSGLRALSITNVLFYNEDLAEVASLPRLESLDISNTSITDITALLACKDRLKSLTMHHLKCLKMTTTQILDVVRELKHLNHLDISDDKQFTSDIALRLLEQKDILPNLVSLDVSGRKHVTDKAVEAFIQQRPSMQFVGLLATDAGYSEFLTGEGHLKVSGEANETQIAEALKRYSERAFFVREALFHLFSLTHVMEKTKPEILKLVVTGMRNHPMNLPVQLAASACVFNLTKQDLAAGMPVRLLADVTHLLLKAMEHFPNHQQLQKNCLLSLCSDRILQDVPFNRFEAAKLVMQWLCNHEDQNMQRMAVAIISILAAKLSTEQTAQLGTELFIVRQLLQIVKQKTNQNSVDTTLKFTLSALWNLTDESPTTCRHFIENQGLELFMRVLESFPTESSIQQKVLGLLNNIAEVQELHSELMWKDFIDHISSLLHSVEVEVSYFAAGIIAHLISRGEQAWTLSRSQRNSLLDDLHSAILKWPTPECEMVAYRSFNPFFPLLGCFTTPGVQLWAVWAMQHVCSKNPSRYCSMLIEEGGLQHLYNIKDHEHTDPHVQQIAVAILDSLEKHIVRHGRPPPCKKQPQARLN
Sequence of UniProt Q9NR31 (Q9NR31 whole entry, looked up): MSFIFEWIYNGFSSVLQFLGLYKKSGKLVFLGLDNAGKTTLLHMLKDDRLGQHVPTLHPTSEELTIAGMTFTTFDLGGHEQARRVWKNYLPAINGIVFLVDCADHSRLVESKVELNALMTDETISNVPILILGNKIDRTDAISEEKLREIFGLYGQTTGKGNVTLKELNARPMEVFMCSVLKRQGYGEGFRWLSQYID
Sequence of UniProt Q9C0C2 (Q9C0C2 whole entry, looked up): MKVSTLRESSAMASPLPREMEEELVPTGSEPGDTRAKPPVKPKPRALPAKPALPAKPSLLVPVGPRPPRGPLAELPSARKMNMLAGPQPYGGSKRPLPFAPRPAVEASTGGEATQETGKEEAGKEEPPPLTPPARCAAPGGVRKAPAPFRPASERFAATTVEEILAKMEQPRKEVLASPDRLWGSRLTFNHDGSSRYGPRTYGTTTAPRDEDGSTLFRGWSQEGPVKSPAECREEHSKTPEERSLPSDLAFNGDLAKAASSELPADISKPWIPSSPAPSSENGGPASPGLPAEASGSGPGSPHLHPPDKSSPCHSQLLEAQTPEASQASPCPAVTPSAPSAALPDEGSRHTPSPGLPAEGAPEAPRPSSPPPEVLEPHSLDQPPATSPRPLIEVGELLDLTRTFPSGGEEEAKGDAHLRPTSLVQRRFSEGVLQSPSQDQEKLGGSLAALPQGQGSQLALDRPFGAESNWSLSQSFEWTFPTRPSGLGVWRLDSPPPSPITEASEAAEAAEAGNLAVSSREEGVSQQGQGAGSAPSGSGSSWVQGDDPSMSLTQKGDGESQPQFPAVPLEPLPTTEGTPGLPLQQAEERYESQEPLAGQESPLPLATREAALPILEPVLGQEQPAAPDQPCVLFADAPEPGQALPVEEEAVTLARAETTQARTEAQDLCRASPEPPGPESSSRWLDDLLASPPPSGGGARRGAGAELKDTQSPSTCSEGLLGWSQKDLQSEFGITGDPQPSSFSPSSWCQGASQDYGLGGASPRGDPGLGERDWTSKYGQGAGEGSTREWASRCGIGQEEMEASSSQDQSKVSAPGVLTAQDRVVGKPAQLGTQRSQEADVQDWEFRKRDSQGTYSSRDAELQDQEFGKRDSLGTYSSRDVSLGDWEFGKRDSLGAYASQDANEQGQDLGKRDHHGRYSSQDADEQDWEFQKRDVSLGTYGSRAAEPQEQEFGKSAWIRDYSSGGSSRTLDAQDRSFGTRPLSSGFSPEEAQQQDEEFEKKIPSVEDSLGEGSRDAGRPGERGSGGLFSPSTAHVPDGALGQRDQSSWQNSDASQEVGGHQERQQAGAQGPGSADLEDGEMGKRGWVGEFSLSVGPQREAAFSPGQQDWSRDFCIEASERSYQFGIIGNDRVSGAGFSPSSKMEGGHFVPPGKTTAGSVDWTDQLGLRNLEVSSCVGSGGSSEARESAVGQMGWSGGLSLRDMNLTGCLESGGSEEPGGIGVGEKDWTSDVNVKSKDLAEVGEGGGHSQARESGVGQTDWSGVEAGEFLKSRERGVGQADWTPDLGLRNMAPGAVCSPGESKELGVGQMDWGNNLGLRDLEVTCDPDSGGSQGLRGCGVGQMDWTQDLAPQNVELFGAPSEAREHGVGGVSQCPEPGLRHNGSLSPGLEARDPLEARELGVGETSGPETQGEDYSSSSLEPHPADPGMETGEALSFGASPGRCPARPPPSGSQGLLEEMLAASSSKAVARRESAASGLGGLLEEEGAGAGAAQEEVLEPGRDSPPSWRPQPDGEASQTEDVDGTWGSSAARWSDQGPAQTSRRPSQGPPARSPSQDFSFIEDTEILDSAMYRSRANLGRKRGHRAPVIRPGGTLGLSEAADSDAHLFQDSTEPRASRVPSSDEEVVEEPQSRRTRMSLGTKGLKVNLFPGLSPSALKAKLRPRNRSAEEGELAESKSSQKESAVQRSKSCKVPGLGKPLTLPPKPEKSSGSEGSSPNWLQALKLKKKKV
Sequence of UniProt Q9Y3D8 (Q9Y3D8 whole entry): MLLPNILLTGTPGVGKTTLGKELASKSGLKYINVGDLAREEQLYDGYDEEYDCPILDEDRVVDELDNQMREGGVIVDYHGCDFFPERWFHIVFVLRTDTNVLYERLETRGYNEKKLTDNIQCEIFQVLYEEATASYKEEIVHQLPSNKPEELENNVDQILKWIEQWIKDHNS
Sequence of UniProt Q9NRP0 (Q9NRP0 whole entry): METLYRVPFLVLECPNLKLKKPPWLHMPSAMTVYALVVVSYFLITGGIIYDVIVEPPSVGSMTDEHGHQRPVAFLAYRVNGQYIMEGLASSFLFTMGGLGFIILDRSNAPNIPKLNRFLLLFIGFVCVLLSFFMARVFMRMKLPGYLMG

Q: With TRIM33 C153 (UniProt Q9UPN9) as the target, how does the “log2 ratio of iodoacetamide-alkyne labeling” value (shortened to “log2 ratio”) read?
A: The value was 0.274.

Q: UniProt Q9NRP4_C80 was tested. Which “log2 ratio” value did it give?
A: The value was 0.483.

Q: MRPS7 C152 (UniProt Q9Y2R9) was tested. Which “log2 ratio” value did it give?
A: Its value is -0.102.

Q: MBNL1 C27 (UniProt Q9NR56) was tested. Which “log2 ratio” value did it give?
A: The value was 0.203.

Q: For ADD3 C73 (UniProt Q9UEY8), which “log2 ratio” value is on record?
A: The value was 0.00986.

Q: Which “log2 ratio” value does the source give for TNKS1BP1 C1324 (UniProt Q9C0C2) here?
A: The value was 1.18 (active).

Q: Which “log2 ratio” value does the source give for DDX56 C286 (UniProt Q9NY93) here?
A: The value was 0.51.

Q: With MTPAP C242 (UniProt Q9NVV4) as the target, how does the “log2 ratio” value read?
A: The value was 0.146.

Q: How did the “log2 ratio” value turn out when UniProt Q9NWR8_C324 was run?
A: Its value is 1.65 (active).

Q: Which “log2 ratio” value does the source give for FAM83D C15 (UniProt Q9H4H8) here?
A: Its value is 1.11 (active).

Q: With TANC1 C1594 (UniProt Q9C0D5) as the target, how does the “log2 ratio” value read?
A: Its value is 1.06 (active).

Q: Which “log2 ratio” value does the source give for FANCI C56 (UniProt Q9NVI1) here?
A: Its value is 0.281.

Q: How did the “log2 ratio” value turn out when UNK C383 (UniProt Q9C0B0) was run?
A: Its value is 0.721.

Q: LRRC40 C227 (UniProt Q9H9A6) was tested. Which “log2 ratio” value did it give?
A: Its value is 0.34.

Q: UniProt Q9Y5J5_C87 was tested. Which “log2 ratio” value did it give?
A: Its value is 0.486.

Q: For SLC4A1AP C730 (UniProt Q9BWU0), which “log2 ratio” value is on record?
A: Its value is 1.48 (active).

Q: UniProt Q9P260_C624 was tested. Which “log2 ratio” value did it give?
A: The value was 0.299.

Q: How did the “log2 ratio” value turn out when KIF3A C621 (UniProt Q9Y496) was run?
A: Its value is 0.962.

Q: How did the “log2 ratio” value turn out when UniProt Q9BXJ9_C465 was run?
A: Its value is 0.109.

Q: With NAT10 C486 (UniProt Q9H0A0) as the target, how does the “log2 ratio” value read?
A: The value was 0.0616.

Q: For UniProt Q9Y312_C156, which “log2 ratio” value is on record?
A: Its value is 0.41.

Q: Which “log2 ratio” value does the source give for ZMYM2 C852 (UniProt Q9UBW7) here?
A: The value was 0.581.

Q: For SAP30BP C127 (UniProt Q9UHR5), which “log2 ratio” value is on record?
A: Its value is 1.3 (active).

Q: With NAT10 C489 (UniProt Q9H0A0) as the target, how does the “log2 ratio” value read?
A: Its value is 0.0616.

Q: Which “log2 ratio” value does the source give for AK6 C53 (UniProt Q9Y3D8) here?
A: The value was 0.109.

Q: UniProt Q9Y520_C223 was tested. Which “log2 ratio” value did it give?
A: Its value is 0.239.

Q: For BRD7 C338 (UniProt Q9NPI1), which “log2 ratio” value is on record?
A: Its value is 1.01 (active).

Q: With UniProt Q9NUQ3_C56 as the target, how does the “log2 ratio” value read?
A: The value was 1.97 (active).

Q: Which “log2 ratio” value does the source give for NCDN C4 (UniProt Q9UBB6) here?
A: Its value is 1.66 (active).

Q: For UniProt Q9NW64_C24, which “log2 ratio” value is on record?
A: The value was 0.351.

Q: Which “log2 ratio” value does the source give for SRRM2 C1016 (UniProt Q9UQ35) here?
A: Its value is 1.12 (active).

Q: ZYG11B C643 (UniProt Q9C0D3) was tested. Which “log2 ratio” value did it give?
A: The value was 0.222.

Q: How did the “log2 ratio” value turn out when FTO C326 (UniProt Q9C0B1) was run?
A: The value was 0.0865.

Q: STRN4 C337 (UniProt Q9NRL3) was tested. Which “log2 ratio” value did it give?
A: The value was 0.488.

Q: How did the “log2 ratio” value turn out when SAR1A C178 (UniProt Q9NR31) was run?
A: The value was 0.0354.

Q: For UniProt Q9NWY4_C17, which “log2 ratio” value is on record?
A: Its value is 0.873.

Q: With OSTC C14 (UniProt Q9NRP0) as the target, how does the “log2 ratio” value read?
A: Its value is 0.193.

Q: Which “log2 ratio” value does the source give for FHOD1 C31 (UniProt Q9Y613) here?
A: The value was 0.248.

Q: How did the “log2 ratio” value turn out when UniProt Q9NPA3_C62 was run?
A: The value was 0.293.

Q: With TPX2 C145 (UniProt Q9ULW0) as the target, how does the “log2 ratio” value read?
A: The value was 0.384.
